Measurements reported in PubChem BioAssay (NCATS).
Where “and” joins values, the source holds several entries; their conditions need not be identical. Equal entries are not always repeated. Results filed as inconclusive are left out. Calls of active or inactive are those of the source. Unless noted, the call rests on the fitted dose curve; in most records, active means well fitted curve in the direction sought with a large enough effect; inconclusive means small, poorly fitted or top-dose-only effect, or another doubt; inactive means no such curve, though single readings can be large; an effect the other way counts as inactive or inconclusive.

Key:
[1] = AP1 Signaling Pathway (AID 357; active means well fitted curve in either direction with a large enough effect, not every such curve was filed as active; further: on the % scale 0 is the no-effect control and ±100 the full control effect); details: ME-180 AP-1-bla reporter, EGF-induced, beta-lactamase ratio, 5 h; at 7.69 µM (top of the series) unless noted
How it was run: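 AP-1-bla ME-180 cells with beta-lactamase reporter under AP-1 response element, stimulated with EC50 EGF; compounds titrated, 5 hours at 37 degrees Celsius. CCF4 read at 460/530 nm ratio; positive and negative modulators judged by AC50.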

[2] = Cell Viability - BJ (AID 421; calls by dose curve;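 further: potency means the concentration at half of the fitted maximal effect; cells exposed to compound for 40 hours at 37 °C before readout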); details: BJ fibroblast viability, qHTS
How it was run: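 Cytotoxicity as drop in intracellular ATP (CellTiter-Glo, 20 min RT) after 40 hr compound exposure of BJ fibroblasts at 37 °C. Titrations scaled between DMSO and 100 uM tamoxifen, Hill-fitted for AC50.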

[3] = Cell Viability - Hek293 (AID 427;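 active means compounds whose dose-response curve shows a full or clear partial loss of cell viability, called from curve shape rather than a numeric limit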;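 further: potency means the concentration at half of the fitted maximal effect; cells exposed to compound for 40 hours at 37 °C before reading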); details: qHTS
How it was run: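 Luminescent ATP content (CellTiter-Glo, 20 min at room temperature) was measured after a 40 hr, 37 °C compound exposure of HEK293 cells. AC50 values came from Hill-equation fits of qHTS concentration-response data normalized to DMSO and 100 uM tamoxifen.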

[4] = Cell Viability - HepG2 (AID 433; calls by dose curve;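 further: potency means the concentration at half of the fitted maximal effect; potency for ATP loss meaning cytotoxicity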); details: qHTS
How it was run: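 Cytotoxicity is scored as loss of intracellular ATP in HepG2 cells exposed to compounds for 40 h. Concentration-response curves, normalized to DMSO and 100 uM tamoxifen, give AC50 values.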

[5] = Cell Viability - MRC5 (AID 434; calls by dose curve;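 further: potency means the concentration at half of the fitted maximal effect; cells exposed to compound for 40 hours at 37 °C; potency reflects cytotoxicity seen as loss of intracellular ATP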); details: MRC5 lung fibroblast viability, qHTS
How it was run: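 MRC5 normal human lung fibroblasts (1500/well) were treated with compounds for 40 hr at 37 °C in complete medium, and viable cells were measured as intracellular ATP by CellTiter-Glo luminescence. AC50 came from Hill fits, normalized to DMSO and 100 uM tamoxifen.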

[6] = Cell Viability - SK-N-SH (AID 435; calls by dose curve;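 further: potency means the concentration at half of the fitted maximal effect; compound exposure lasted 40 h at 37 °C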); details: SK-N-SH neuroblastoma cell viability qHTS
How it was run: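 Cells seeded at 1500 per well and incubated 5 hr at 37 °C. Compound added, then 40 hr at 37 °C. CellTiter-Glo added, 20 min at room temperature, luminescence read.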

[7] = NFAT Signaling Pathway (AID 444; active means well fitted curve in either direction with a large enough effect, not every such curve was filed as active;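 further: carbachol stimulus at about its EC50 of 1 µM final; on the % scale 0 is the no-effect control and ±100 the full control effect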); details: Jurkat NFAT-bla M1, carbachol, beta-lactamase ratio, 5 h; at 7.69 µM (top of the series) unless noted
How it was run: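 Jurkat cells carrying an NFAT-driven β-lactamase reporter and co-transfected muscarinic M1 receptor were treated with compound plus carbachol (1 uM final, an EC50 level) for 5 h at 37 °C. CCF4 loading followed for 1 h at RT; 460/530 nm ratio gave %activity.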

[8] = Stat Signaling Pathway (AID 446; active means well fitted curve in either direction with a large enough effect, not every such curve was filed as active;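 further: ME-180 cervical cancer cells given 40 pM IL-6 alongside compound; SIE-controlled beta-lactamase reporter measured as 460/530 nm FRET emission ratio; on the % scale 0 is the no-effect control and ±100 the full control effect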); details: ME-180 SIE beta-lactamase reporter, IL-6 stimulated, 5 h; at 7.69 µM (top of the series) unless noted
How it was run: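 Reporter line: ME-180 cervical carcinoma, SIE-beta-lactamase. Treatment: compound with 40 pM IL-6, 5 hrs, 37 C, in low-serum OPTI-MEM with 10 mM HEPES pH 7.3. Detection: 460/530 nm fluorescence.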

[9] = target: Mitogen-activated protein kinase 10 (Mus musculus) (UniProt Q61831); experiment: JNK3 AlphaScreen Assay (AID 530; active means well fitted curve in either direction with a large enough effect, not every such curve was filed as active;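 further: kinase came from lysate of stimulated human HepG2 cells; signal reports phosphorylation of biotinylated GST-cJun 1-79 at Ser73 with 10 µM ATP; on the % scale 0 is the no-effect control and ±100 the full control effect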)
How it was run: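 JNK3 came from HepG2 lysates pre-activated with IL-1beta and TNF-alpha and phosphorylated biotinylated GST-cJun (1-79) at 10 uM ATP, pH 7.6, room temperature. Compounds were titrated. AlphaScreen signal used anti-phospho-cJun (Ser73) antibody.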

[10] = Cell Viability - N2a (AID 540);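 further: cells exposed to compound for 40 h at 37 °C; plate controls were DMSO alone for no effect and tamoxifen control for full effect; nearly all actives have a fitted effect of over 45% in size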
How it was run: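 First, 1500 N2a cells per well incubate 5 hr at 37 °C; next, compounds are added and incubated 40 hr at 37 °C; finally CellTiter-Glo is added and luminescence read after 20 min, with AC50 derived by Hill modeling.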

[11] = Cell Viability - NIH 3T3 (AID 541);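 further: plate controls were DMSO alone for no effect and tamoxifen positive control for full effect; nearly all actives have a fitted effect of over 25% in size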
How it was run: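 AC50 values reflect concentration-dependent loss of intracellular ATP in NIH 3T3 cells after 40 hr treatment in complete culture medium, quantified by luciferase-based luminescence.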

[12] = Cell Viability - SH-SY5Y (AID 544);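 further: 0% = DMSO alone and -100% = 100 µM tamoxifen; nearly all actives have a fitted effect of over 55% in size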
How it was run: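 Cytotoxicity is scored as a concentration-dependent fall in intracellular ATP in human SH-SY5Y cells treated 40 hr in complete culture medium. Potency is expressed as AC50 from a Hill equation fit.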

[13] = Cell Viability - Renal Proximal Tubule (AID 545);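 further: 0% = DMSO only and -100% = 100 µM tamoxifen; nearly all actives have a fitted effect of over 40% in size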
How it was run: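 Cytotoxicity is scored as a concentration-dependent drop in cellular ATP in primary rat renal proximal tubule cells exposed for 40 hr. AC50 derives from Hill modelling.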

[14] = Cell Viability - Mesenchymal (AID 546);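 further: potency means the concentration at half of the fitted maximal effect; cells exposed to compound for 40 hours before reading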
How it was run: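 Normal human renal glomerulus-derived kidney mesenchymal cells, 1000 per well in complete medium, were treated with compounds for 40 hr at 37 °C. Viability was read as intracellular ATP by CellTiter-Glo luminescence; AC50 values came from Hill-equation fits of qHTS concentration-response data.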

[15] = target: 3',5'-cyclic-AMP phosphodiesterase 4B (Homo sapiens) (UniProt Q07343); experiment: qHTS Assay for Inhibitors of PDE-IV (AID 607; active means well fitted activation curve with a large enough effect in the main read-out, with a control signal flat, not every such curve was filed as active; further: % of control where 0% means no effect)
How it was run: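 Cell-based read-out of cAMP via a modified cyclic nucleotide-gated channel and membrane potential dye (535/590 nm) in HEK293 cells expressing PDE4 endogenously. Compounds tested up to 22.9 uM final; 100 uM RO 20-1724 reference.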

[16] = Cellular Toxicity (caspase-3) HepG2 (AID 654);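 further: cells exposed to compound for 16 hours before reading; 0% = DMSO alone and 100% = caspase signal from 100 µM tamoxifen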
How it was run: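 qHTS, HepG2, 1500 cells/well, complete medium; cpd 16 h 37 °C; Caspase-Glo 3/7, 20 min RT; lum. Norm: DMSO vs 100 uM tamoxifen; AC50 Hill fit.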

[17] = Cellular Toxicity (caspase-3) Jurkat (AID 655);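 further: cells exposed to compound for 16 h at 37 °C before reading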
How it was run: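 Caspase 3/7 activation is scored as increased luminescence in Jurkat cells cultured with compound for 16 hours in complete medium. AC50 values come from Hill fits of qHTS concentration-response data normalized to DMSO and 100 uM tamoxifen controls.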

[18] = Cellular Toxicity (caspase-3) HUV-EC-C (AID 656);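 further: 0% = DMSO basal and 100% = 100 µM tamoxifen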
How it was run: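 Read-out: luminescence proportional to caspase 3/7 activity, measured 20 min after adding Caspase-Glo 3/7 reagent. Cells (HUV-EC-C) had received compound for 16 hr at 37°C. Increases relative to DMSO and 100 uM tamoxifen gave concentration-response AC50 values.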

[19] = Cellular Toxicity (caspase-3) SHSY5Y (AID 657)
How it was run: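 Cells plated and incubated 5 h at 37 °C, dosed over a concentration range, incubated 16 h, then given Caspase-Glo 3/7 reagent for 1 h at room temperature before luminescence reading. Staurosporine (10 uM) defined full stimulation.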

[20] = Cellular Toxicity (caspase-3) BJ (AID 658);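 further: 0% = DMSO basal and 100% = 10 µM staurosporine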
How it was run: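 Luminescent aminoluciferin-substrate cleavage reports caspase 3/7 activity in normal human BJ fibroblasts after 16 hr compound exposure at 37 °C. Normalized to DMSO (basal) and 10 uM staurosporine (100%); AC50 from Hill fit of concentration-response.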

[21] = Cellular Toxicity (caspase-3) MRC-5 (AID 659);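 further: 0% = DMSO basal and 100% = 10 µM staurosporine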
How it was run: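 Luminescence from caspase-cleaved aminoluciferin substrate (Caspase-Glo 3/7, 1 hr RT) reports caspase 3/7 activity in MRC-5 lung fibroblasts after 16 hr compound exposure. Normalized to DMSO basal and 10 uM staurosporine as 100%; AC50 from Hill fits.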

[22] = Cellular Toxicity (caspase-3) Mesangial (AID 660);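 further: cells exposed to compound for 16 h before the caspase read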
How it was run: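 Concentration-response qHTS: compound-induced rise in caspase 3/7 luminescence in human mesangial cells after 16 h, normalized to DMSO and 100 uM tamoxifen controls.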

[23] = Cellular Toxicity (caspase-3) SK-N-SH (AID 661);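 further: 0% = DMSO basal and 100% = 10 µM staurosporine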
How it was run: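 Caspase 3/7 activation is measured as a luminescence increase from aminoluciferin released by substrate cleavage in SK-N-SH cells after 16 hr compound treatment; values are AC50 from concentration-response curves.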

[24] = Cellular Toxicity (caspase-3) H-4-II-E (AID 663);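 further: cells exposed to compound for 16 hr before readout; 0% = DMSO basal and 100% = 100 µM tamoxifen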
How it was run: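 Luminescence from caspase-cleaved aminoluciferin substrate, read 20 min after reagent addition, reports caspase 3/7 activation in rat H-4-II-E cells after 16 hr compound exposure. Normalized to DMSO (basal) and 100 uM tamoxifen (100%); AC50 from Hill fits.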

[25] = Cellular Toxicity (caspase-3) Hek293 (AID 664);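 further: cells exposed to compound for 16 h at 37 °C before readout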
How it was run: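 Activation of caspase-3/7 is measured as increased luminescence from cleaved peptide-aminoluciferin substrate in HEK293 cells treated 16 hours at 37 °C. AC50 values come from Hill-equation fits of concentration-response data.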

[26] = Cellular Toxicity (caspase-3) N2a (AID 665);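 further: compound exposure lasted 16 h at 37 °C before readout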
How it was run: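 Plated mouse neuroblastoma N2a cells received titrated compounds for 16 h in complete medium. Caspase activity was then detected with a peptide-aminoluciferin luminescent reagent.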

[27] = Cellular Toxicity (caspase-3) NIH 3T3 (AID 666);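 further: 0% = DMSO basal and 100% = 100 µM tamoxifen stimulation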
How it was run: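 Concentration-response qHTS in NIH 3T3 mouse fibroblasts scores caspase-3/7 activation as rising luminescence after 16 hr compound exposure. Signals are scaled between DMSO-only and 100 uM tamoxifen.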

[28] = Cellular Toxicity (caspase-3) Renal Proximal Tubule (AID 667);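 further: cells exposed to compound for 16 hours at 37 °C before detection; 0% = DMSO basal and 100% = 10 µM staurosporine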
How it was run: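 In qHTS format, rat primary proximal tubule cells seeded at 1000 per well are exposed to compounds for 16 hours at 37 °C. An increase in Caspase-Glo 3/7 luminescence indicates caspase activation.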

[29] = Confirmation and Secondary Assay for Modulators of Hemoglobin Beta Chain Splicing at IVS2 654 locus (AID 910);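 further: per-well total GFP intensity by laser scanning cytometry after 2-day treatment; % of control where 0% means no effect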
How it was run: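 HeLa cells stably carrying EGFP interrupted by mutant beta-globin IVS2-654 intron (CMV-driven) were treated with compound for 2 days at 37C; corrected splicing was scored as total peak GFP intensity per well (488 nm excitation, 500-520 nm emission).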

[30] = Cell Viability - LYMP2-001 (AID 921);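 further: 0% = DMSO only and full inhibition = tetraoctylammonium bromide control wells; nearly all actives have a fitted effect of over 70% in size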
How it was run: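 qHTS, 1536-well; lymphoblastoid cells, 24 hr compound, 37 C; ATP by CellTiter-Glo, 30 min RT; luminescence; Hill-fit AC50.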

[31] = Confirmation and Secondary Assay for Modulators of Hemoglobin Beta Chain Splicing at IVS2 705 locus (AID 930);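 further: HeLa cells stably expressing the EGFP-705 splicing reporter; GFP fluorescence per well restored by corrected splicing of the IVS2-705 intron in EGFP; % of control where 0% means no effect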
How it was run: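 Secondary splice-site specificity test uses HeLa expressing CMV-driven EGFP interrupted by IVS2-705; cells were treated 2 days at 37C with 500 nM antisense PNA as positive control.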

[32] = MultiTox-Fluor Cytotoxicity Assay - LYMP1-001 - Dead Cells (AID 946)
How it was run: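 Cytotoxicity as increased dead-cell protease fluorescence (bis-AAF-R110, 485/520 nm), read 60 min after MultiTox-Fluor reagent. Human lymphoblastoid line exposed 16 h; Hill-fitted AC50, with DMSO as 0% and 15 uM tetraoctylammonium bromide as 100%.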

[33] = MultiTox-Fluor Cytotoxicity Assay - LYMP1-001 - Live Cells (AID 947);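 further: 0% = DMSO only and full inhibition = tetraoctylammonium bromide control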
[34] = Cell Viability - LYMP1-002 - Assay at 16 hr (AID 948);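 further: 0% = DMSO alone and full effect = 92 µM tetraoctylammonium bromide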
How it was run: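 Acute cytotoxicity is scored as a concentration-dependent fall in intracellular ATP in a human lymphoblastoid line (LYMP1-002) after 16 hr compound exposure at 37 C, measured by luciferase luminescence.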

[35] = MultiTox-Fluor Cytotoxicity Assay - LYMP1-002 - Live Cells (AID 955); further: on the % scale 0 is the no-effect control and ±100 the full control effect
How it was run: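 Cytotoxicity in the human lymphoblastoid line LYMP1-002 is measured as loss of live-cell protease activity after 16 h treatment in complete culture medium. AC50 is derived from Hill-equation fits of qHTS concentration-response data.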

[36] = MultiTox-Fluor Cytotoxicity Assay - LYMP1-003 - Dead Cells (AID 961); further: nearly all actives have a fitted effect of over 70% in size
How it was run: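 Dead-cell protease release, detected as bis-AAF-R110 fluorescence at 485/520 nm, was measured in LYMP1-003 cells after 16 h compound treatment at 37 C. AC50 values came from Hill-modeled qHTS curves normalized to DMSO (0%) and 15 uM tetraoctylammonium bromide (100%).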

[37] = MultiTox-Fluor Cytotoxicity Assay - LYMP1-003 - Live Cells (AID 962);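 further: 0% = DMSO only and full loss = 92 µM tetraoctylammonium bromide; cytotoxic hits lower the live-cell protease signal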
How it was run: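 Cells plated at 2500 per well and incubated 5 hr; compounds added and incubated 16 hr at 37 C; MultiTox-Fluor reagent added for 60 min at room temperature; fluorescence of liberated AFC measured at 405/510 nm.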

[38] = Cell Viability - LYMP1-003 - Assay at 24 hr (AID 963)
How it was run: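 Acute toxicity in LYMP1-003 lymphoblastoid cells: 24 hr compound treatment at 37 C, ATP measured with CellTiter-Glo after 30 min at room temperature. AC50 derived by fitting the Hill equation to qHTS titrations.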

[39] = Cell Viability - LYMP1-003 - Assay at 40 hr (AID 964)
How it was run: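 This qHTS cytotoxicity screen treats human lymphoblastoid cells (LYMP1-003) with compounds for 40 hr and quantifies cellular ATP via luciferase luminescence.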

[40] = Cell Viability - LYMP2-003 (AID 965)
How it was run: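 Acute cytotoxicity is scored as a concentration-dependent drop in intracellular ATP, measured by luciferase luminescence in human lymphoblastoid cells treated for 24 hours at 37 C. AC50 values derive from Hill-equation modelling.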

[41] = Cell Viability - LYMP2-004 (AID 966)
How it was run: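 Acute toxicity is scored as a concentration-dependent drop in intracellular ATP, quantified by luciferase luminescence, in human lymphoblastoid cells exposed to compound for 24 hr. AC50 derives from Hill-equation modelling.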

[42] = Cell Viability - LYMP2-005 (AID 967)
How it was run: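 qHTS viability screen in LYMP2-005 cells: 24 h at 37 C with compound, ATP luminescence via CellTiter-Glo, AC50 from Hill curves.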

[43] = Cell Viability - LYMP2-009 (AID 968)

Chain of 3',5'-cyclic-AMP phosphodiesterase 4B (Homo sapiens) (Q07343 whole entry, looked up): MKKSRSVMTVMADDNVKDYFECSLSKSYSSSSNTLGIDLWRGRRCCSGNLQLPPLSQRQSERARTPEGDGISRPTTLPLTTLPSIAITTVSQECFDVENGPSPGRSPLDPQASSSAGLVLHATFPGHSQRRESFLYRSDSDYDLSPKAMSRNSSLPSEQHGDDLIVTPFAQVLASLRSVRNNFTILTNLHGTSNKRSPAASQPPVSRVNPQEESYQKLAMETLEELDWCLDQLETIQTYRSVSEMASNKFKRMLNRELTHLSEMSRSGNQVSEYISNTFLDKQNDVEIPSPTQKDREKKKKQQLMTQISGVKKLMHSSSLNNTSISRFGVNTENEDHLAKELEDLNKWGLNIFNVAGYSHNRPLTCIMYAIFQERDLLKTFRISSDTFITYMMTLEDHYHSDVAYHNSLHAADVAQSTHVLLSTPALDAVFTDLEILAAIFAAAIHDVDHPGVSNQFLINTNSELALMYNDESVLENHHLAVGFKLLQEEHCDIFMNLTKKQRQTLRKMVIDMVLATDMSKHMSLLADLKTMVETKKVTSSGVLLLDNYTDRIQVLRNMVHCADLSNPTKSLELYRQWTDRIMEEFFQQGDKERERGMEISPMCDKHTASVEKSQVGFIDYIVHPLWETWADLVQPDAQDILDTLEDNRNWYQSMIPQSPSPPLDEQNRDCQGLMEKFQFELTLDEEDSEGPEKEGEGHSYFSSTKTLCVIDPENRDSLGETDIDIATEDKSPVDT

CN(C)CCOC(c1ccccc1)c1ccccc1 (tested in a mixture with another compound)
inactive: activity change, negative = inhibition [1] 27.4% [at 17.2 µM] and 19.6% [at 17.2 µM] | Potency [2] > 92 µM | Potency [3] > 92 µM | Potency [4] > 92 µM | Potency [5] > 92 µM | Potency [6] > 92 µM | activity, negative = inhibition [8] 7.8% [at 17.2 µM] and 0.334% [at 17.2 µM] | Potency [9] | outcome [10] | outcome [11] | outcome [12] | outcome [13] | Potency [15] | outcome [16] | outcome [17] | outcome [18] | outcome [19] | outcome [20] | outcome [21] | outcome [22] | outcome [23] | outcome [24] | outcome [25] | outcome [26] | outcome [27] | outcome [28] | Potency [29] | outcome [30] | outcome [31] | outcome [32] | outcome [33] | outcome [34] | outcome [35] | outcome [36] | outcome [37] | outcome [38] | outcome [39] | outcome [40] | outcome [41] | outcome [42] | outcome [43]
active: activity change, negative = inhibition [7] -93.6% [at 17.2 µM] | Potency [14] 25.1 µM
